{"source": "PubChem BioAssay (NCI)", "note": "This is part of a sample that, as a whole, favours compounds with a hit. Of some 83,000 tested, about 20% had one in any assay.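 A percent growth of 40 corresponds to 60% growth inhibition; 0 means no net growth; -100 means all cells died. Active threshold: below 10.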 Unmarked numbers belong to inactive results. Active and inactive are the calls of the source.", "data": [{"tested_on": "SW-620 colon", "assay": "NCI-60 one-dose screen, 48 h (100 = growth as untreated, 0 = no growth, -100 = all killed)", "details": "10 µM unless noted", "procedure": "Growth inhibition of the SW-620 human tumor cell line is measured as a screen for anti-cancer activity. Cells are grown in 96 well plates and exposed to the test compound for 48 hours. Compounds are tested at a single concentration, which is 10^-5 M for most compounds. The reported endpoint is percent growth (GI% or GIPRCNT), where numbers from 0 - 100% represent growth inhibition, and numbers from -100% - 0 represent cell death. For example, a value of 40 represents 60% growth inhibition. A value of 0 means no net growth occurred over the course of the experiment. A value of -40 indicates 40% of cells at the beginning of the experiment died by the end of the experiment. A value of -100 means all cells are dead at the end of the experiment.\nNCI-60 Human Tumor Cell Lines Screen was performed using the standard one-dose NCI protocol, which is described in more detail at https://dtp.cancer.gov/discovery_development/nci-60/default.htm.\nCompounds with GIPRCNT values below 10 were considered active. Activity score was based on GIPRCNT using the following formula: […]\nScore is 0 for GIPRCNT values of 100 or above, 50 for GIPRCNT values of 0, and 100 for GIPRCNT values of -100.", "values": [{"smiles": "Cc1ccc(-c2c3c(N)c4c(nc3nc3c2c(C)nn3-c2ccccc2)CCCC4)cc1", "growth": "97.1%"}, {"smiles": "CS(=O)(=O)Nc1cccc(C(=O)NCc2ccc(N3CCOCC3)cc2)c1", "growth": "108%"}, {"smiles": "CCCN1CCN(c2ccc3nc(-c4ccc5nc(-c6ccc(C(F)(F)F)cc6)[nH]c5c4)[nH]c3c2)CC1", "growth": "-82.6% (active)"}, {"smiles": "Cc1nc2cc(Nc3nc(Nc4ccc(F)cc4)nc(-c4ccc(Cl)cc4)n3)ccc2n1Cc1ccccc1", "growth": "68.1%"}, {"smiles": "CC(=O)OC[C@]1(C)C=C2C(=O)[C@](C)(O)C3(CC3)C(C)=C2[C@H]1OC(C)=O", "growth": "88.2%"}, {"smiles": "COc1cc(CNCCCN2C(=O)c3ccc4c5c(ccc(c35)C2=O)C(=O)N(CCCNCc2cc(OC)c(OC)c(OC)c2)C4=O)cc(OC)c1OC", "growth": "-69.8% (active)"}, {"smiles": "CCOC(=O)c1[nH]c2cc(Cl)ccc2c1[C@@H](C(=O)NC(C)(C)C)N(CC)C(=O)CCCCC#Cc1cccc2c1CN(C1CCC(=O)NC1=O)C2=O", "note": "(stereo not given in full)", "growth": "22.2%"}, {"smiles": "COc1ccc(OC)c(/C=C2\\Oc3cc(O)ccc3C2=O)c1", "growth": "92.2%"}, {"smiles": "CCSc1nnc2c3cc(Br)ccc3n(C)c2n1", "growth": "103%"}, {"smiles": "COc1ccc(/C=N/OCC(O)CN2CCC(O)CC2)cc1OC1CCCC1", "note": "(stereo not given)", "growth": "104%"}, {"smiles": "Clc1nc(-c2ccccn2)nc2sc3c(c12)CCCCCC3", "growth": "102%"}, {"smiles": "COc1ccc(/C=N/OCC(O)CNCc2ccccc2)cc1OC1CCCC1", "note": "(stereo not given)", "growth": "103%"}, {"smiles": "N#CC1=C(N)Oc2cc(N)ccc2C1c1ccc(F)cc1", "note": "(stereo not given)", "growth": "46.8%"}, {"smiles": "FCOC(C(F)(F)F)C(F)(F)F", "growth": "101%"}, {"smiles": "COc1cc(/C=C/C(=O)C2=C(/C=C/c3ccc(O)c(OC)c3)NC(=O)NC2c2ccc(O)c(OC)c2)ccc1O", "note": "(stereo not given)", "growth": "94.2%"}, {"smiles": "Cc1cccc2c(=O)c3c(sc12)c(NCCNCCO)nc1ccccc13", "growth": "-67% (active)"}, {"smiles": "Cc1nc(NN)c([N+](=O)[O-])c(NN)n1", "growth": "104%"}, {"smiles": "CCCCNNC(=O)c1ccc(Br)cc1", "growth": "32.6%"}, {"smiles": "Cc1ccccc1-c1cc(-c2ccc(Br)s2)[nH]c(=O)c1C#N", "growth": "108%"}, {"smiles": "Clc1ccc2c(N3CCN(c4ccnc(NC5CCCCC5)n4)CC3)ccnc2c1", "growth": "33.7%"}, {"smiles": "CN1CCC(OC2c3ccccc3CCc3ccccc32)CC1", "growth": "95.1%"}, {"smiles": "O=c1c2cc(F)ccc2oc2c(NCCNCCO)nc3ccccc3c12", "growth": "21.4%"}, {"smiles": "N#C/C(=C\\c1ccc[nH]1)c1cc2ccccc2[nH]1", "growth": "96.3%"}, {"smiles": "CCOC(=O)C(CC(c1ccccc1)N1CCCCC1)[N+](=O)[O-]", "note": "(stereo not given)", "growth": "84.9%"}, {"smiles": "O=S(=O)(OCCO)c1ccccc1", "growth": "101%"}, {"smiles": "CCN(c1ccc(C(=O)N2CCN(c3ccccc3)CC2)cc1)S(C)(=O)=O", "growth": "108%"}, {"smiles": "CC(C)(C)[Si](C)(C)OC1[C@@H](COC(N)=O)O[C@@H](n2cnc3c(N)ncnc32)[C@H]1O[Si](C)(C)C(C)(C)C", "note": "(stereo not given in full)", "growth": "100%"}, {"smiles": "O=C1NC(=S)S/C1=C\\c1cccc([N+](=O)[O-])c1", "growth": "115%"}, {"smiles": "Cn1c2ccccc2c2nn(C(=O)c3ccccc3)c(=O)nc21", "growth": "100%"}, {"smiles": "Cc1ccccc1-n1nnc(C(=O)Nc2nc(-c3ccccc3)c(-c3ccccc3)s2)c1C", "growth": "87.3% [50 µM]"}, {"smiles": "O=C(N/N=C(\\CS(=O)(=O)c1ccccc1)c1cc2cc(Br)ccc2oc1=O)c1ccccc1", "growth": "102%"}, {"smiles": "Clc1ccc(Nc2ccnc(N3CCN(c4ccnc5cc(Cl)ccc45)CC3)n2)cc1", "growth": "48.5%"}, {"smiles": "CC(C)NCC(O)COc1ccc(CCOCC2CC2)cc1", "note": "(stereo not given)", "growth": "102%"}, {"smiles": "Cc1ccc(C)c2c1sc1nc3nc4sc5ccccc5n4c(=N)c3c(=O)n12", "growth": "108%"}, {"smiles": "NS(=O)(=O)c1cc(Br)c2c(c1)S(=O)(=O)NCN2", "growth": "109%"}, {"smiles": "COc1cccc(C2CC(=O)Nc3cc4c(cc32)CCC4)c1OC", "note": "(stereo not given)", "growth": "29.3%"}, {"smiles": "CCCCCCCC/C=C\\CCCCCCCCOc1cccc(CC(=O)NCC[N+]2(C)CCCCC2)c1", "growth": "59.7%"}, {"smiles": "COc1cc(Cn2cc(F)c(=O)[nH]c2=O)cc(OC)c1", "growth": "102% [50 µM]"}, {"smiles": "NC(=O)c1nc2c([nH]c1=O)CCCC2", "growth": "101%"}, {"smiles": "C=C[C@H]1C[C@@H]2C[C@@H]3[C@H]4C/C=C\\C(=O)NCCCC5NC(=O)C(=C(O)/C=C/[C@@H]4CC(=O)[C@H]3[C@@H]2[C@H]1C)C5=O", "note": "(stereo not given in full)", "growth": "-58.2% (active)"}]}]}
